{"source": "the supplement of paper PMC11219838", "note": "Values without a mark were called inactive."}
{"tested_on": "Meloidogyne hapla J2", "test": "proportion of mobile M. hapla J2 relative to DMSO control (fraction of DMSO control); higher = more viable, less nematicidal, active = 0.7 or less", "conditions": "60 µM; 5 days; temperature: 20 °C", "how_it_was_run": "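About 25 M. hapla J2 were placed in each well of a 96-well plate in distilled water, and compound was pinned in to a final 60 µM with 0.6% v/v DMSO. The sealed plates were shaken at 200 rpm at 20 °C for 5 days, after which 2 µL of 1 M NaOH went into each well. Mobility was then scored under the microscope and divided by the mean value from DMSO-only wells on the same plate. Each plate held eight such DMSO wells, and two biological replicates were averaged.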"}
{"smiles": "Clc1cccc(-c2nc(-c3cccnc3)no2)c1", "proportion of mobile M. hapla J2": "0.312 (active)"}
{"smiles": "Cc1cc(OCc2nc(-c3cccnc3)no2)ccc1Cl", "proportion of mobile M. hapla J2": 0.942}
{"smiles": "Clc1ccc(OCc2nc(-c3ccccc3)no2)c(Cl)c1", "proportion of mobile M. hapla J2": 0.796}
{"smiles": "c1ccc(-c2nnc(SCc3cccnc3)o2)cc1", "proportion of mobile M. hapla J2": 0.92}
{"smiles": "COc1ccccc1-c1nnc(SCC(=O)OCc2ccccc2)o1", "proportion of mobile M. hapla J2": 0.978}
{"smiles": "COc1ccc(-c2noc(COc3ccccc3)n2)cc1", "proportion of mobile M. hapla J2": 1.02}
{"smiles": "COc1ccc(-c2noc(COc3ccc(C)c(C)c3)n2)cc1", "proportion of mobile M. hapla J2": 0.969}
{"smiles": "COC(=O)c1ccc(CSc2nnc(-c3ccncc3)o2)cc1", "proportion of mobile M. hapla J2": 0.999}
{"smiles": "Cc1ccc(-c2nc(C3CCCCC3)no2)cc1", "proportion of mobile M. hapla J2": 1.01}
{"smiles": "O=C(CSc1nnc(-c2ccccc2)o1)Nc1ccccc1F", "proportion of mobile M. hapla J2": 0.85}
{"smiles": "Clc1ccc(-c2nc(-c3ccc4c(c3)OCO4)no2)cc1", "proportion of mobile M. hapla J2": 1.03}
{"smiles": "CCOc1ccccc1-c1nc(-c2ccc(NC(=O)CCc3ccc(OC)cc3)cc2)no1", "proportion of mobile M. hapla J2": 0.918}
{"smiles": "c1ccc(COc2cccc(-c3nc(-c4ccncc4)no3)c2)cc1", "proportion of mobile M. hapla J2": 0.915}
{"smiles": "Clc1cccc(-c2nc(-c3ccccc3Cl)no2)c1", "proportion of mobile M. hapla J2": 0.991}
{"smiles": "O=C(CSc1nnc(-c2ccccc2)o1)NC1CCCCC1", "proportion of mobile M. hapla J2": 1.01}
{"smiles": "c1ccc2c(OCc3nc(-c4ccncc4)no3)cccc2c1", "proportion of mobile M. hapla J2": 0.979}
{"smiles": "Clc1ccc(-c2noc(-c3cccnc3)n2)cc1", "proportion of mobile M. hapla J2": 1}
{"smiles": "c1cncc(-c2noc(COc3cccc4ccccc34)n2)c1", "proportion of mobile M. hapla J2": 0.991}
{"smiles": "COc1ccc(-c2nnc(SCC(=O)Nc3cccc(Cl)c3Cl)o2)cc1", "proportion of mobile M. hapla J2": 0.932}
{"smiles": "COc1ccc(OC(C)c2nc(-c3ccccn3)no2)cc1", "note": "(stereo unspecified)", "proportion of mobile M. hapla J2": 1.03}
{"smiles": "O=C(CSc1nnc(-c2ccc(Cl)cc2)o1)Nc1ccccc1C(F)(F)F", "proportion of mobile M. hapla J2": 0.752}
{"smiles": "COc1ccc(-c2nnc(SCC(=O)OCc3ccccc3)o2)cc1", "proportion of mobile M. hapla J2": 0.953}
{"smiles": "Cn1c(SCc2cccc(F)c2)nnc1-c1ccco1", "proportion of mobile M. hapla J2": 0.929}
{"smiles": "O=C(CSc1nnc(-c2ccc(Br)cc2)o1)Nc1cccc2ccccc12", "proportion of mobile M. hapla J2": 0.923}
{"smiles": "Clc1ccccc1OCc1nc(-c2ccc(Br)cc2)no1", "proportion of mobile M. hapla J2": 1.02}
{"smiles": "Cc1ccccc1-c1nnc(SCc2ccccc2)o1", "proportion of mobile M. hapla J2": 0.986}
{"smiles": "Cc1cc(Cl)ccc1NC(=O)CSc1nnc(-c2ccncc2)o1", "proportion of mobile M. hapla J2": 0.974}
{"smiles": "COc1cccc(OCc2nc(-c3cccc(Br)c3)no2)c1", "proportion of mobile M. hapla J2": 0.999}
{"smiles": "Brc1ccc(-c2nc(-c3ccncc3)no2)cc1", "proportion of mobile M. hapla J2": 0.953}
{"smiles": "CC(=O)Nc1ccc(-c2nc(-c3ccccc3)no2)cc1", "proportion of mobile M. hapla J2": 0.961}
{"smiles": "COc1cccc(-c2noc(COc3ccccc3C)n2)c1", "proportion of mobile M. hapla J2": 0.861}
{"smiles": "Cc1ccc(OCc2nc(-c3ccc4c(c3)OCO4)no2)cc1C", "proportion of mobile M. hapla J2": 1.04}
{"smiles": "O=C(CSc1nnc(-c2cccc3ccccc23)o1)c1ccc(F)cc1", "proportion of mobile M. hapla J2": 0.912}
{"smiles": "CCc1ccc(OCc2nc(-c3ccc(Cl)cc3)no2)cc1", "proportion of mobile M. hapla J2": 1.03}
{"smiles": "Clc1ccc(OCc2nc(-c3ccccc3)no2)cc1", "proportion of mobile M. hapla J2": 1.04}
{"smiles": "COc1ccc(-c2noc(COc3ccc4c(c3)CCCC4)n2)cc1", "proportion of mobile M. hapla J2": 0.959}
{"smiles": "Cc1ccc(SCc2nc(-c3ccccc3)no2)cc1", "proportion of mobile M. hapla J2": 1.14}
{"smiles": "CCN(CC)C(=O)CSc1nnc(-c2ccc(Cl)cc2Cl)o1", "proportion of mobile M. hapla J2": 1.03}
{"tested_on": "Caenorhabditis elegans dauer (daf-2(e1370))", "test": "proportion of mobile C. elegans dauer larvae relative to DMSO control (fraction of DMSO control); higher = more viable, less nematicidal, active = 0.63 or less; extreme values may be limits of the assay", "conditions": "60 µM; 5 days; temperature: 20 °C", "how_it_was_run": "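Synchronized C. elegans daf-2(e1370) larvae were held at 25 °C for 48 h on MYOB plates with E. coli OP50 to form dauers, and about 20 dauers were added per 96-well well in liquid NGM. Compound was pinned to 60 µM final (0.6% v/v DMSO), and sealed plates were shaken at 200 rpm for 5 days at 20 °C. The proportion of mobile worms was scored under a dissection microscope relative to DMSO controls and averaged over two biological replicates.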"}
{"smiles": "Clc1cccc(-c2nc(-c3cccnc3)no2)c1", "proportion of mobile C. elegans dauer larvae": 1}
{"smiles": "Cc1cc(OCc2nc(-c3cccnc3)no2)ccc1Cl", "proportion of mobile C. elegans dauer larvae": 1}
{"smiles": "Clc1ccc(OCc2nc(-c3ccccc3)no2)c(Cl)c1", "proportion of mobile C. elegans dauer larvae": 1}
{"smiles": "c1ccc(-c2nnc(SCc3cccnc3)o2)cc1", "proportion of mobile C. elegans dauer larvae": 1}
{"smiles": "COc1ccccc1-c1nnc(SCC(=O)OCc2ccccc2)o1", "proportion of mobile C. elegans dauer larvae": 1}
{"smiles": "COc1ccc(-c2noc(COc3ccccc3)n2)cc1", "proportion of mobile C. elegans dauer larvae": 1}
{"smiles": "COc1ccc(-c2noc(COc3ccc(C)c(C)c3)n2)cc1", "proportion of mobile C. elegans dauer larvae": 1}
{"smiles": "COC(=O)c1ccc(CSc2nnc(-c3ccncc3)o2)cc1", "proportion of mobile C. elegans dauer larvae": 1}
{"smiles": "Cc1ccc(-c2nc(C3CCCCC3)no2)cc1", "proportion of mobile C. elegans dauer larvae": 1}
{"smiles": "O=C(CSc1nnc(-c2ccccc2)o1)Nc1ccccc1F", "proportion of mobile C. elegans dauer larvae": 1}
{"smiles": "Clc1ccc(-c2nc(-c3ccc4c(c3)OCO4)no2)cc1", "proportion of mobile C. elegans dauer larvae": 1}
{"smiles": "CCOc1ccccc1-c1nc(-c2ccc(NC(=O)CCc3ccc(OC)cc3)cc2)no1", "proportion of mobile C. elegans dauer larvae": 1}
{"smiles": "c1ccc(COc2cccc(-c3nc(-c4ccncc4)no3)c2)cc1", "proportion of mobile C. elegans dauer larvae": 1}
{"smiles": "Clc1cccc(-c2nc(-c3ccccc3Cl)no2)c1", "proportion of mobile C. elegans dauer larvae": 1}
{"smiles": "O=C(CSc1nnc(-c2ccccc2)o1)NC1CCCCC1", "proportion of mobile C. elegans dauer larvae": 1}
{"smiles": "c1ccc2c(OCc3nc(-c4ccncc4)no3)cccc2c1", "proportion of mobile C. elegans dauer larvae": 1}
{"smiles": "Clc1ccc(-c2noc(-c3cccnc3)n2)cc1", "proportion of mobile C. elegans dauer larvae": "0.452 (active)"}
{"smiles": "c1cncc(-c2noc(COc3cccc4ccccc34)n2)c1", "proportion of mobile C. elegans dauer larvae": 1}
{"smiles": "COc1ccc(-c2nnc(SCC(=O)Nc3cccc(Cl)c3Cl)o2)cc1", "proportion of mobile C. elegans dauer larvae": 1}
{"smiles": "COc1ccc(OC(C)c2nc(-c3ccccn3)no2)cc1", "note": "(stereo unspecified)", "proportion of mobile C. elegans dauer larvae": 1}
{"smiles": "O=C(CSc1nnc(-c2ccc(Cl)cc2)o1)Nc1ccccc1C(F)(F)F", "proportion of mobile C. elegans dauer larvae": 1}
{"smiles": "COc1ccc(-c2nnc(SCC(=O)OCc3ccccc3)o2)cc1", "proportion of mobile C. elegans dauer larvae": 1}
{"smiles": "Cn1c(SCc2cccc(F)c2)nnc1-c1ccco1", "proportion of mobile C. elegans dauer larvae": 1}
{"smiles": "O=C(CSc1nnc(-c2ccc(Br)cc2)o1)Nc1cccc2ccccc12", "proportion of mobile C. elegans dauer larvae": 1}
{"smiles": "Clc1ccccc1OCc1nc(-c2ccc(Br)cc2)no1", "proportion of mobile C. elegans dauer larvae": 1}
{"smiles": "Cc1ccccc1-c1nnc(SCc2ccccc2)o1", "proportion of mobile C. elegans dauer larvae": 1}
{"smiles": "Cc1cc(Cl)ccc1NC(=O)CSc1nnc(-c2ccncc2)o1", "proportion of mobile C. elegans dauer larvae": 1}
{"smiles": "COc1cccc(OCc2nc(-c3cccc(Br)c3)no2)c1", "proportion of mobile C. elegans dauer larvae": 1}
{"smiles": "Brc1ccc(-c2nc(-c3ccncc3)no2)cc1", "proportion of mobile C. elegans dauer larvae": 0.767}
{"smiles": "CC(=O)Nc1ccc(-c2nc(-c3ccccc3)no2)cc1", "proportion of mobile C. elegans dauer larvae": 1}
{"smiles": "COc1cccc(-c2noc(COc3ccccc3C)n2)c1", "proportion of mobile C. elegans dauer larvae": 1}
{"smiles": "Cc1ccc(OCc2nc(-c3ccc4c(c3)OCO4)no2)cc1C", "proportion of mobile C. elegans dauer larvae": 1}
{"smiles": "O=C(CSc1nnc(-c2cccc3ccccc23)o1)c1ccc(F)cc1", "proportion of mobile C. elegans dauer larvae": 1}
{"smiles": "CCc1ccc(OCc2nc(-c3ccc(Cl)cc3)no2)cc1", "proportion of mobile C. elegans dauer larvae": 1}
{"smiles": "Clc1ccc(OCc2nc(-c3ccccc3)no2)cc1", "proportion of mobile C. elegans dauer larvae": 1}
{"smiles": "COc1ccc(-c2noc(COc3ccc4c(c3)CCCC4)n2)cc1", "proportion of mobile C. elegans dauer larvae": 1}
{"smiles": "Cc1ccc(SCc2nc(-c3ccccc3)no2)cc1", "proportion of mobile C. elegans dauer larvae": 1}
{"smiles": "CCN(CC)C(=O)CSc1nnc(-c2ccc(Cl)cc2Cl)o1", "proportion of mobile C. elegans dauer larvae": 1}
